Compounds without any hit were thinned out: in the full panel of roughly 83,000, 20% have a hit.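 Interpretation: 100, growth as untreated; towards 0, rising growth inhibition; 0, no net growth; 0 to -100, cell death. Compounds scoring below 10 were considered active.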 Activity calls are given as the source filed them.
Assays:
Experiment in all cases: NCI-60 one-dose screen, 48 h (100 = growth as untreated, 0 = no growth, -100 = all killed)
Conditions in all cases: 10 µM unless noted
SR leukemia = tested on: SR leukemia
RPMI-8226 leukemia = tested on: RPMI-8226 leukemia
OVCAR-8 ovarian = tested on: OVCAR-8 ovarian
OVCAR-5 ovarian = tested on: OVCAR-5 ovarian
OVCAR-4 ovarian = tested on: OVCAR-4 ovarian
SK-OV-3 ovarian = tested on: SK-OV-3 ovarian
IGROV1 ovarian = tested on: IGROV1 ovarian
OVCAR-3 ovarian = tested on: OVCAR-3 ovarian
HS 578T breast = tested on: HS 578T breast
NCI/ADR-RES ovarian = tested on: NCI/ADR-RES ovarian

Measured: growth

CCCCCCCCCCCCCCCCCC1=NCCN1CCNC(C)=O
inactive: SR leukemia 19.3% | RPMI-8226 leukemia 91% | OVCAR-8 ovarian 98.2% | OVCAR-5 ovarian 91.7% | OVCAR-4 ovarian 95.2% | SK-OV-3 ovarian 107% | IGROV1 ovarian 91.1% | OVCAR-3 ovarian 94.7% | HS 578T breast 110% | NCI/ADR-RES ovarian 98.2%

CC(=O)Nc1nc(C)c(C(=O)N/N=C/N2CCOCC2)s1
inactive: SR leukemia 169% | RPMI-8226 leukemia 116% | OVCAR-8 ovarian 115% | OVCAR-5 ovarian 106% | OVCAR-4 ovarian 119% | SK-OV-3 ovarian 110% | IGROV1 ovarian 70.3% | OVCAR-3 ovarian 104% | HS 578T breast 97.6% | NCI/ADR-RES ovarian 120%

COc1ccc(/C=C(/C(=O)N2CCCCC2)c2cc(OC)c(OC)c(OC)c2)cc1
inactive: SR leukemia 13.6% | RPMI-8226 leukemia 15.7% | OVCAR-8 ovarian 34.4% | OVCAR-5 ovarian 35.1% | OVCAR-4 ovarian 56.8% | SK-OV-3 ovarian 27.6% | IGROV1 ovarian 42% | HS 578T breast 20.9%
active: OVCAR-3 ovarian -19.2% | NCI/ADR-RES ovarian 6.26%

CC(=O)Nc1ccc(S(=O)(=O)Cl)cc1
inactive: SR leukemia 86.8% | RPMI-8226 leukemia 100% | OVCAR-8 ovarian 113% | OVCAR-5 ovarian 109% | OVCAR-4 ovarian 110% | SK-OV-3 ovarian 106% | IGROV1 ovarian 116% | OVCAR-3 ovarian 112%

CC(C)OC(=O)Nn1cnc2ccccc21
active: SR leukemia -48%
inactive: RPMI-8226 leukemia 98.6% | OVCAR-8 ovarian 111% | OVCAR-5 ovarian 96.7% | OVCAR-4 ovarian 126% | SK-OV-3 ovarian 114% | IGROV1 ovarian 23.8% | OVCAR-3 ovarian 111% | HS 578T breast 114%

CCOC(=O)C1=NN(c2ccccc2)C2=NC(=O)/C(=C\c3cn(-c4ccccc4)nc3-c3cc4ccccc4o3)C(=O)N12
inactive: SR leukemia 98% | RPMI-8226 leukemia 83% | OVCAR-8 ovarian 100% | OVCAR-5 ovarian 106% | OVCAR-4 ovarian 103% | SK-OV-3 ovarian 97.6% | IGROV1 ovarian 89.1% | OVCAR-3 ovarian 103% | HS 578T breast 97.9% | NCI/ADR-RES ovarian 106%

CCN(CCO)CCNc1ccc(C)c2sc3cc(OC)ccc3c(=O)c12
inactive: RPMI-8226 leukemia 65.3% | OVCAR-8 ovarian 62.7% | OVCAR-5 ovarian 82.7% | OVCAR-4 ovarian 84.7% | SK-OV-3 ovarian 88.7% | IGROV1 ovarian 66.5% | OVCAR-3 ovarian 90.6% | HS 578T breast 84.2% | NCI/ADR-RES ovarian 64.1%
active: SR leukemia -3.46%

CNc1ccc(Nc2ccc(S(=O)(=O)O)cc2)c2c1C(=O)c1ccccc1C2=O
inactive: SR leukemia 99.7% | RPMI-8226 leukemia 107% | OVCAR-8 ovarian 101% | OVCAR-5 ovarian 98.7% | OVCAR-4 ovarian 109% | SK-OV-3 ovarian 117% | IGROV1 ovarian 105% | OVCAR-3 ovarian 121%

CCC(CCCN1C(=O)c2ccccc2C1=O)Nc1cc(OC)cc2c(C)ccnc12 (configuration not stated)
inactive: SR leukemia 54.9% | RPMI-8226 leukemia 96% | OVCAR-8 ovarian 98.7% | OVCAR-5 ovarian 99.9% | OVCAR-4 ovarian 73.8% | SK-OV-3 ovarian 100% | IGROV1 ovarian 137% | OVCAR-3 ovarian 99.1% | HS 578T breast 86.7%

Cc1nc2c(nnn2-c2ccccc2)c2nc(-c3ccc(Cl)cc3)oc(=O)c12
inactive: SR leukemia 103% | RPMI-8226 leukemia 108% | OVCAR-8 ovarian 110% | OVCAR-5 ovarian 104% | OVCAR-4 ovarian 114% | SK-OV-3 ovarian 119% | IGROV1 ovarian 111% | OVCAR-3 ovarian 118% | HS 578T breast 107% | NCI/ADR-RES ovarian 113%

COc1cc(-c2nn(-c3ccc(NC(=O)Nc4ccc(Cl)c(Cl)c4)cc3)cc2-c2ccncc2)ccc1Cl
active: SR leukemia 6.61% | RPMI-8226 leukemia -15.3% | HS 578T breast -26.9%
inactive: OVCAR-8 ovarian 29.1% | OVCAR-5 ovarian 72.8% | OVCAR-4 ovarian 36.7% | SK-OV-3 ovarian 62.8% | IGROV1 ovarian 36.9% | OVCAR-3 ovarian 24.1%

COc1ccc(C2C3(C#N)C(N)=NC(=C(C#N)C#N)C23C#N)cc1OC (configuration not stated)
inactive: SR leukemia 83.6% | RPMI-8226 leukemia 117% | OVCAR-8 ovarian 106% | OVCAR-5 ovarian 93.3% | OVCAR-4 ovarian 110% | SK-OV-3 ovarian 109% | IGROV1 ovarian 113% | OVCAR-3 ovarian 109% | HS 578T breast 96.5%

COc1ccc2c(c1)/C(=C/c1c(-c3cc(OC)c(OC)c(OC)c3)nc3sccn13)C(=O)N2
active: SR leukemia -41.1%
inactive: RPMI-8226 leukemia 60.7% | OVCAR-8 ovarian 105% | OVCAR-5 ovarian 85.2% | OVCAR-4 ovarian 95.8% | SK-OV-3 ovarian 106% | IGROV1 ovarian 29.2% | OVCAR-3 ovarian 99.5% | HS 578T breast 85.7% | NCI/ADR-RES ovarian 98.9%

Nc1nc2c(c3ncncc13)C(c1cccc(C(F)(F)F)c1)Cc1ncncc1-2 (configuration not stated)
inactive: SR leukemia 32.9% | RPMI-8226 leukemia 26.8% | OVCAR-8 ovarian 57.6% | OVCAR-5 ovarian 77.4% | OVCAR-4 ovarian 39.8% | SK-OV-3 ovarian 32.9% | IGROV1 ovarian 54.4% | HS 578T breast 18.2% | NCI/ADR-RES ovarian 15.3%
active: OVCAR-3 ovarian 2.43%

O=C(/C=C1\C(=O)N(Cc2ccc([N+](=O)[O-])cc2)c2ccccc21)c1ccc(OCCN2CCCCC2)cc1
active: SR leukemia -27.9% | RPMI-8226 leukemia -36% | OVCAR-8 ovarian 0.287% | OVCAR-5 ovarian -40.6% | OVCAR-4 ovarian -58.8% | IGROV1 ovarian -49.3% | OVCAR-3 ovarian -93.8% | HS 578T breast 6.94% | NCI/ADR-RES ovarian 6.18%
inactive: SK-OV-3 ovarian 85%

COc1ccc(-c2nc(SCC(C)C)nc(Nc3ccc(C)cc3)c2C#N)cc1
active: OVCAR-4 ovarian -50.4%
inactive: SR leukemia 44.3% | RPMI-8226 leukemia 73.2% | OVCAR-8 ovarian 72.3% | OVCAR-5 ovarian 86.4% | SK-OV-3 ovarian 73.7% | IGROV1 ovarian 59.5% | OVCAR-3 ovarian 33.8% | HS 578T breast 42.6% | NCI/ADR-RES ovarian 72.7%

COc1cc2c(c3c1c(=O)c1cccc(F)c1n3C)C=CC(C)(C)O2
inactive: SR leukemia 48.8% | RPMI-8226 leukemia 64.7% | OVCAR-8 ovarian 85.2% | OVCAR-5 ovarian 101% | OVCAR-4 ovarian 101% | SK-OV-3 ovarian 110% | IGROV1 ovarian 75.4% | OVCAR-3 ovarian 117% | HS 578T breast 101% | NCI/ADR-RES ovarian 83.9%

CCOC(=O)C1=C(C(F)(F)F)NC(=S)NC1CN1C(=O)c2ccccc2C1=O (configuration not stated)
active: SR leukemia -89%
inactive: RPMI-8226 leukemia 68.5% | OVCAR-8 ovarian 116% | OVCAR-5 ovarian 95.7% | OVCAR-4 ovarian 117% | SK-OV-3 ovarian 117% | IGROV1 ovarian 104% | OVCAR-3 ovarian 108% | HS 578T breast 109% | NCI/ADR-RES ovarian 112%

Cc1c(Cc2ccccc2)c(=O)oc2c(C)c(OCc3n[nH]c(=S)o3)ccc12
active: SR leukemia 5.04%
inactive: RPMI-8226 leukemia 56.6% | OVCAR-8 ovarian 30.6% | OVCAR-5 ovarian 89.9% | OVCAR-4 ovarian 43.8% | SK-OV-3 ovarian 86.9% | IGROV1 ovarian 67.3% | OVCAR-3 ovarian 74.5% | HS 578T breast 62.3% | NCI/ADR-RES ovarian 99.6%

COc1ccc(/C=C(/C(=O)N2CCN(c3ccc(C)cc3)CC2)c2cc(OC)c(OC)c(OC)c2)cc1N
inactive: SR leukemia 11.3% | RPMI-8226 leukemia 12.8% | OVCAR-8 ovarian 21.6% | OVCAR-5 ovarian 27.1% | OVCAR-4 ovarian 43.9% | SK-OV-3 ovarian 26.2% | IGROV1 ovarian 24.7% | HS 578T breast 32.6% | NCI/ADR-RES ovarian 13.7%
active: OVCAR-3 ovarian -27.8%

CCCC(=O)NNc1[nH]c(-c2ccc(OC)cc2)cc1C(=O)OCC
inactive: SR leukemia 106% | RPMI-8226 leukemia 98.4% | OVCAR-8 ovarian 110% | OVCAR-5 ovarian 95.7% | OVCAR-4 ovarian 117% | SK-OV-3 ovarian 113% | IGROV1 ovarian 18.1% | OVCAR-3 ovarian 90% | HS 578T breast 97.7% | NCI/ADR-RES ovarian 106%

CCC(CCCN1C(=O)c2ccccc2C1=O)Nc1cc(OC)cc2cccnc12 (configuration not stated)
active: IGROV1 ovarian -7.61%
inactive: SR leukemia 73.5% | RPMI-8226 leukemia 102% | OVCAR-8 ovarian 96.1% | OVCAR-5 ovarian 89.6% | OVCAR-4 ovarian 39.9% | SK-OV-3 ovarian 107% | OVCAR-3 ovarian 106% | HS 578T breast 84.5% | NCI/ADR-RES ovarian 99.5%

[2H]c1nc(=Nc2cc(NC(=O)C=C)c(N(C)CCN(C)C)cc2OC)[nH]c(-c2cn(C([2H])([2H])[2H])c3ccccc23)c1[2H]
active: SR leukemia -13.7% | SK-OV-3 ovarian 3.49%
inactive: RPMI-8226 leukemia 19% | OVCAR-8 ovarian 53.3% | OVCAR-5 ovarian 54.2% | OVCAR-4 ovarian 57.6% | IGROV1 ovarian 19.1% | OVCAR-3 ovarian 50.6% | HS 578T breast 63.7% | NCI/ADR-RES ovarian 39.1%

COc1ccc(Cn2cc3c(c2-c2ccc(O)cc2)CCc2cnoc2-3)cc1
active: OVCAR-3 ovarian -14.7% | HS 578T breast 5.28% | NCI/ADR-RES ovarian -1.58%
inactive: SR leukemia 11.5% | RPMI-8226 leukemia 26.6% | OVCAR-8 ovarian 34.9% | OVCAR-5 ovarian 41.2% | OVCAR-4 ovarian 48.4% | SK-OV-3 ovarian 12% | IGROV1 ovarian 19.7%

CC(=O)NNC(=O)c1sc(NC(C)=O)nc1C
inactive: SR leukemia 87.4% | RPMI-8226 leukemia 105% | OVCAR-8 ovarian 95.6% | OVCAR-5 ovarian 97% | OVCAR-4 ovarian 122% | SK-OV-3 ovarian 92.6% | IGROV1 ovarian 23.4% | OVCAR-3 ovarian 103% | HS 578T breast 74.9% | NCI/ADR-RES ovarian 104%

Oc1ccc(N=Nc2ccc(N=Nc3ccccc3)cc2)cc1
inactive: SR leukemia 43.1% | RPMI-8226 leukemia 24.8% | OVCAR-8 ovarian 23.1% | OVCAR-5 ovarian 79.3% | OVCAR-4 ovarian 76% | SK-OV-3 ovarian 42.6% | IGROV1 ovarian 53.6% | OVCAR-3 ovarian 18.3% | HS 578T breast 91.8% | NCI/ADR-RES ovarian 43.4%

CC(=O)Nc1nc(C)c(C(=O)NNS(=O)(=O)c2ccccc2)s1
active: IGROV1 ovarian 9.33%
inactive: SR leukemia 155% | RPMI-8226 leukemia 135% | OVCAR-8 ovarian 101% | OVCAR-5 ovarian 106% | OVCAR-4 ovarian 112% | SK-OV-3 ovarian 109% | OVCAR-3 ovarian 136% | HS 578T breast 112% | NCI/ADR-RES ovarian 118%

CCCCCCCCCCCCCCCC[n+]1cccc(C#N)c1
inactive: RPMI-8226 leukemia 45.1% | OVCAR-8 ovarian 51.6% | OVCAR-5 ovarian 79.7% | OVCAR-4 ovarian 56.6% | SK-OV-3 ovarian 100% | IGROV1 ovarian 69.2% | OVCAR-3 ovarian 35.5% | HS 578T breast 96.6% | NCI/ADR-RES ovarian 96.3%
active: SR leukemia -8.5%

From PubChem BioAssay (NCI)
